According to PubChem BioAssay AID651742 (Broad Institute, 2012):
Screen size: about 5,600 compounds; about 780 (14%) were called active. Another 3% or so got no clear call; they are omitted. The list is a sample of the results. Unmarked numbers belong to inactive results.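 The calls were made as follows: active = mean signal decrease across replicates above about 35% based on untreated-well scatter, with enough replicates individually passing (limit read from the data); inconclusive = no rule stated though some were filed; inactive = the rest.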

Experiment: NIH3T3 cell viability loss – cherry-pick, single point, cytotoxicity control for T. cruzi proliferation inhibitor project, confirmation (AID 651742);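 also: 0% = median of neutral control wells and 100% = median of positive control wells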
Details: NIH/3T3 viability, CellTiter-Glo ATP luminescence, 90 h; at 8.35 µM; stronger effect = higher value

Row | Compound | cytotoxicity (signal decrease)
1 | N#C[C@@H]1[C@H](c2ccc(C#Cc3cccc(F)c3)cc2)[C@@H](CO)N1C(=O)C1CCCC1 | -6.1%
2 | COc1ccc(S(=O)(=O)Nc2ccc3c(c2)C(=O)N([C@@H](C)CO)C[C@H](C)[C@H](CN(C)Cc2ccc(C(F)(F)F)cc2)O3)cc1 | 3.37%
3 | C[C@@H]1CN([C@@H](C)CO)C(=O)c2cc(NC(=O)Cc3ccccc3)ccc2O[C@@H]1CN(C)Cc1ccc(Oc2ccccc2)cc1 | 27.9%
4 | CS(=O)(=O)N1[C@@H](C#N)[C@H](c2ccc(C#CC3CCCCC3)cc2)[C@@H]1CO | 4.86%
5 | COc1ccccc1C#Cc1ccc([C@H]2[C@H](CO)N3CCCCN(C(=O)C4CCC4)C[C@@H]23)cc1 | 50.3% (active)
6 | O=S(=O)(Cc1ccccc1)N1CCCCN2[C@@H](CO)[C@H](c3ccc(-c4cccnc4)cc3)[C@@H]2C1 | 5.7%
7 | C[C@H]1CN([C@@H](C)CO)S(=O)(=O)c2ccc(C#CC3CCCC3)cc2O[C@H]1CN(C)C(=O)Cc1ccncc1 | 6.81%
8 | C[C@H](CO)N1C[C@H](C)[C@H](CN(C)Cc2ccc(C(F)(F)F)cc2)Oc2ccc(NS(=O)(=O)c3ccc(Cl)cc3)cc2C1=O | 8.98%
9 | CCC(=O)N1CCCCN2[C@H](C1)[C@@H](c1ccc(/C=C/c3ccccc3)cc1)[C@@H]2CO | 38.9% (active)
10 | N#C[C@@H]1[C@@H](c2ccc(C#Cc3cccc(F)c3)cc2)[C@@H](CO)N1C(=O)C1CCC1 | 29.1%
11 | Cc1ccc(S(=O)(=O)Nc2ccc3c(c2)C(=O)N([C@H](C)CO)C[C@H](C)[C@H](CN(C)Cc2ccc(Cl)c(Cl)c2)O3)cc1 | 17%
12 | CN1c2ccc(-c3ccccc3)cc2[C@H]2[C@H](CCN2C(=O)Cc2ccccn2)[C@H]1CO | 8.34%
13 | O=C(Nc1cc(Cl)cc(Cl)c1)N[C@H]1CC[C@@H](CCNS(=O)(=O)c2cccc(F)c2)O[C@H]1CO | 2.47%
14 | C[C@@H]1CN([C@H](C)CO)C(=O)Cc2cc(NC(=O)c3ccncc3)ccc2O[C@H]1CN(C)Cc1ccc(-c2ccccc2)cc1 | 32.8%
15 | C[C@@H]1CN([C@H](C)CO)C(=O)c2cc(/C=C/c3ccccc3)cnc2O[C@@H]1CN(C)Cc1ccncc1 | 0.61%
16 | COc1cccc(C#Cc2ccc([C@@H]3[C@H](C#N)N[C@H]3CO)cc2)c1 | -25.2%
17 | N#C[C@@H]1[C@@H](c2ccccc2)[C@@H](CO)N1C(=O)Cc1ccccc1 | 20.6%
18 | CC(C)NC(=O)N1[C@H](C#N)[C@H](c2ccc(C#CC3CCCCC3)cc2)[C@H]1CO | -28%
19 | C[C@@H]1CN([C@H](C)CO)C(=O)c2cc(C#Cc3ccccn3)cnc2O[C@H]1CN(C)Cc1ccccc1 | -3.21%
20 | O=S(=O)(c1ccc(F)cc1)N1CCCCN2[C@H](C1)[C@H](c1ccc(C3=CCCCC3)cc1)[C@@H]2CO | 12.6%

Row | Compound | cytotoxicity (signal decrease)
21 | COc1ccc(NC(=O)N(C)C[C@H]2OCCCC[C@H](C)Oc3ccc(NC(=O)Nc4ccc(C(F)(F)F)cc4)cc3C(=O)N([C@@H](C)CO)C[C@@H]2C)cc1 | -11.5%
22 | C[C@H](CO)N1C[C@H](C)[C@H](CN(C)Cc2ccc(C(F)(F)F)cc2)OCCCC[C@H](C)Oc2ccc(NS(=O)(=O)c3ccc(Cl)cc3)cc2C1=O | 98.8% (active)
23 | Cc1cccc(-c2ccc([C@@H]3[C@H](CO)N4CCCCN(C(=O)c5ccc6c(c5)OCO6)C[C@@H]34)cc2)c1 | 69.7% (active)
24 | C[C@@H]1CN([C@@H](C)CO)S(=O)(=O)c2ccc(C#Cc3ccc(F)cc3)cc2O[C@H]1CN(C)C(=O)NC1CCCC1 | 8.27%
25 | O=S(=O)(Cc1ccccc1)N1CCCCN2[C@@H](CO)[C@@H](c3ccc(-c4ccc(F)cc4)cc3)[C@@H]2C1 | 68.5% (active)
26 | COCCNC[C@@H]1[C@H](c2ccccc2)[C@H](CO)N1c1nc(C)c(C)s1 | -17.4%
27 | CC(C)(O)C#Cc1ccc([C@@H]2[C@H](CO)N3CCCCN(C(=O)c4cccc(F)c4)C[C@@H]23)cc1 | -14.5%
28 | C[C@@H]1CN([C@H](C)CO)C(=O)c2cc(-c3cncnc3)cnc2O[C@H]1CN(C)C(=O)Nc1ccc2c(c1)OCO2 | -12.9%
29 | O=C(c1cccc(F)c1)N1CC[C@@H]2[C@@H](CO)Nc3ccc(C#Cc4cccc(F)c4)cc3[C@@H]21 | 27.7%
30 | C[C@@H]1CN([C@H](C)CO)S(=O)(=O)c2ccc(C#Cc3ccncc3)cc2O[C@@H]1CN(C)S(=O)(=O)c1ccc(F)cc1 | 27.1%
31 | Cc1ccccc1-c1ccc([C@@H]2[C@H](CO)N3CCCCN(S(=O)(=O)c4ccc(F)cc4)C[C@@H]23)cc1 | 43.8% (active)
32 | C[C@H](CO)N1C[C@H](C)[C@@H](CN(C)C(=O)Nc2cc(F)ccc2F)Oc2cc(C#CC3CC3)ccc2S1(=O)=O | -4.87%
33 | Cc1ccc(S(=O)(=O)N(C)C[C@@H]2Oc3c(NC(=O)c4nc5ccccc5s4)cccc3C(=O)N([C@H](C)CO)C[C@@H]2C)cc1 | 23.6%
34 | C[C@H](CO)N1C[C@H](C)[C@H](CN(C)S(=O)(=O)c2ccccc2)Oc2ncc(-c3cccc(C(F)(F)F)c3)cc2C1=O | 33.1%
35 | C[C@@H]1CCCCO[C@H](CN(C)Cc2ccc(C(F)(F)F)cc2)[C@H](C)CN([C@H](C)CO)C(=O)c2cc(NC(=O)Nc3ccc(F)cc3)ccc2O1 | -14.3%
36 | C[C@@H]1CCCCO[C@@H](CN(C)CC2CC2)[C@H](C)CN([C@H](C)CO)C(=O)c2cc(NC(=O)C3CCCCC3)ccc2O1 | -17.8%
37 | O=C(C[C@@H]1C[C@@H]2c3cc(NC(=O)c4ccc5c(c4)OCO5)ccc3O[C@@H]2[C@@H](CO)O1)NCc1ccc(Cl)cc1 | -20.7%
38 | C[C@@H]1CN([C@@H](C)CO)S(=O)(=O)c2ccc(C#Cc3ccc(F)cc3)cc2O[C@H]1CN(C)C(=O)c1ccccn1 | 30%
39 | C[C@@H]1CN([C@@H](C)CO)S(=O)(=O)c2ccc(-c3cccc(F)c3)cc2O[C@@H]1CN(C)S(=O)(=O)c1ccccc1 | 46.5% (active)
40 | CC(C)CC#Cc1cnc2c(c1)C(=O)N([C@@H](C)CO)C[C@@H](C)[C@H](CN(C)C(=O)Cc1ccncc1)O2 | -12%

Row | Compound | cytotoxicity (signal decrease)
41 | CN1c2ccc(-c3ccccc3)cc2[C@@H]2[C@@H](CCN2C(=O)c2ccncc2)[C@@H]1CO | 5.49%
42 | O=C(c1ccncc1)N1CCCCN2[C@H](CO)[C@H](c3ccc(-c4ccccc4)cc3)[C@H]2C1 | 6.21%
43 | C[C@@H]1CCCCO[C@H](CN(C)C(=O)Nc2ccc(C(F)(F)F)cc2)[C@H](C)CN([C@H](C)CO)C(=O)c2cc(NC(=O)Nc3ccc(C(F)(F)F)cc3)ccc2O1 | -8.85%
44 | C[C@@H]1CN([C@@H](C)CO)C(=O)Cc2cc(NC(=O)C3CCCCC3)ccc2O[C@@H]1CN(C)Cc1ccc(C(=O)Nc2ccccc2N)cc1 | 37.8% (active)
45 | Cc1ccc(S(=O)(=O)N(C)C[C@@H]2Oc3ncc(-c4cc5ccccc5o4)cc3C(=O)N([C@H](C)CO)C[C@@H]2C)cc1 | 38.6% (active)
46 | Cc1ccc(S(=O)(=O)N2C[C@@H](O)COC[C@@H]3O[C@H](CC(=O)NCc4ccc(Cl)c(Cl)c4)CC[C@H]32)cc1 | 3.54%
47 | CCCC#Cc1ccc([C@@H]2[C@@H](C#N)N(C(=O)C3CCCC3)[C@@H]2CO)cc1 | 14.1%
48 | O=C(c1cnccn1)N1CC[C@@H]2[C@H](CO)Nc3ccc(-c4cccc(F)c4)cc3[C@@H]21 | 32.9%
49 | O=C(c1ccccn1)N1CC[C@@H]2[C@H]1c1cc(-c3ccccc3)ccc1N[C@@H]2CO | 3.39%
50 | Cc1noc(C)c1S(=O)(=O)Nc1ccc2c(c1)C(=O)N([C@@H](C)CO)C[C@H](C)[C@@H](CN(C)C(=O)Nc1cccc3ccccc13)OCCCC[C@H](C)O2 | 7.99%
51 | C[C@H](CO)N1C[C@H](C)[C@@H](CN(C)S(=O)(=O)c2ccccc2)Oc2ncc(C#Cc3ccccc3F)cc2C1=O | 37.2% (active)
52 | O=S(=O)(Cc1ccccc1)N1CCCCN2[C@@H](CO)[C@H](c3ccc(-c4ccccc4)cc3)[C@@H]2C1 | 41.5% (active)
53 | COc1ccc(NC(=O)N2CC[C@@H]3[C@@H](CO)N(C)c4ccc(-c5cccc(F)c5)cc4[C@@H]32)cc1 | 1.1%
54 | COc1ccccc1-c1ccc2c(c1)O[C@@H](CN(C)C)[C@H](C)CN([C@H](C)CO)S2(=O)=O | -9.91%
55 | O=C(CN1CCOCC1)N1CCCCN2[C@@H](CO)[C@H](c3ccc(/C=C/c4ccccc4)cc3)[C@@H]2C1 | 32.3%
56 | O=C(C1CCC1)N1CCCCN2[C@H](CO)[C@H](c3ccc(-c4cccc(F)c4)cc3)[C@@H]2C1 | 30.8%
57 | C[C@H]1CCCCO[C@H](CN(C)Cc2ccccc2)[C@@H](C)CN([C@@H](C)CO)C(=O)c2cc(NC(=O)c3ccccc3)ccc2O1 | -15.3%
58 | Cc1ccc(-c2cnc3c(c2)C(=O)N([C@@H](C)CO)C[C@@H](C)[C@H](CN(C)Cc2ccccc2F)O3)cc1 | 33%
59 | C[C@H]1CN([C@@H](C)CO)S(=O)(=O)c2ccc(C3=CCCCC3)cc2O[C@@H]1CN(C)Cc1ccccc1 | 119% (active)
60 | COc1cccc(S(=O)(=O)N2CCCCN3[C@H](CO)[C@H](c4ccc(-c5ccncc5)cc4)[C@H]3C2)c1 | 9.65%
